# Source: PubChem BioAssay (National Center for Advancing Translational Sciences (NCATS))
# SARS PLpro yeast: qHTS of Yeast-based Assay for SARS-CoV PLP | S. cerevisiae expressing SARS-CoV PLpro, growth rescue | Potency, µM (doses to about 32.9 µM), for the others: at the highest dose activity, positive = growth rescue, most hits filed as activators | actives 0.19% (n = 330,000) | AID 485353, 2010; calls by dose curve; note: 0% is about no effect; nearly all actives have a fitted effect of over 55% in size
# AmpC detergent: qHTS Inhibitors of AmpC Beta-Lactamase (assay with detergent) | AmpC hydrolysis of nitrocefin, absorbance 480 nm, 0.01% Triton | Potency, µM (doses to about 114 µM), without a hit: at the highest dose activity change, negative = inhibition, most hits filed as inhibitors | actives 0.041% (n = 370,000) | AID 485294, 2010;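 note: 0% = no-compound wells and -100% = no-enzyme wells; nearly all actives have a fitted effect of over 25% in size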
# Target sequence (P00811 whole entry, looked up): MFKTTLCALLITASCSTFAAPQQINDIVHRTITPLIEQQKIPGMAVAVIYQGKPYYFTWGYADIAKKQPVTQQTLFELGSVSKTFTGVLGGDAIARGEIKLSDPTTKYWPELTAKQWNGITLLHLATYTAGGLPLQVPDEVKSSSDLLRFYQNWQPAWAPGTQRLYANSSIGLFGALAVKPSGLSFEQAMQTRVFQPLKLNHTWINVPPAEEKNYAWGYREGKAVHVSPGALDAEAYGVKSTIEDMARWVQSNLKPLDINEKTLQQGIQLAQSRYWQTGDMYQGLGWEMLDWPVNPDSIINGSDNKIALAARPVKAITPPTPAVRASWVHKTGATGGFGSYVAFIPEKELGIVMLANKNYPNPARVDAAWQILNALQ
#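 20 mM phosphate pH 7.0 + 0.01% (detergent screen) or 0.0001% Triton X-100; 5.3 nM AmpC reagent; cpd preinc 15 min RT; nitrocefin (800 uM stock) to start; A480 q20 s × 4 min; Activity was normalised to no-enzyme and no-compound control wells.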
# Pf growth 96h: Primary qHTS for delayed death inhibitors of the malarial parasite plastid, 96 hour incubation | P. falciparum luciferase reporter growth, 96 h | Potency, µM (highest dose often 28.7 µM), for inactives: at the top dose activity change, negative = inhibition, actives largely listed as inhibitors | actives 6.9% (n = 320,000); note: % is set by controls: 0 for no effect and ±100 for the full control effect
#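 Readout is luminescence from an integrated firefly luciferase in P. falciparum. Red cells, 2% hematocrit and 0.05% parasitemia final, were cultured with compound through two parasite generations (96 hours) at 37 C, 5% CO2.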
# Sm TGR block: qHTS Assay for the Inhibitors of Schistosoma Mansoni Peroxiredoxins; purified TGR, DTNB reduction, TNB absorbance 405 nm; Potency, µM (titrated, usually from 114 µM), inactives show at the top dose activity change, negative = inhibition, hits mostly inhibitors; actives 3% (n = 360,000); AID 485364, 2010; note: % is set by controls: 0 for no effect and ±100 for the full control effect; nearly all actives have a fitted effect of over 60% in size
#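 First, TGR (20 nM dispensed) and NADPH were mixed with compound. Second, a 15 min room-temperature incubation followed. Third, further NADPH and then DTNB were added to start the reaction. Finally, TNB absorbance was monitored kinetically.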
# Pf growth 48h: Primary qHTS for delayed death inhibitors of the malarial parasite plastid, 48 hour incubation; P. falciparum luciferase growth in erythrocytes, 48 h; Potency, µM (doses to about 28.7 µM), inactives show at the highest dose activity change, negative = inhibition, actives largely listed as inhibitors; actives 5.9% (n = 310,000); note: % is set by controls: 0 for no effect and ±100 for the full control effect
#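 Luminescence readout; reporter = integrated firefly luciferase in P. falciparum. RBC culture at 2% hematocrit, 0.1% parasitemia final, 37 C/5% CO2; decreased signal taken as growth inhibition.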
# AmpC no deterg: qHTS Inhibitors of AmpC Beta-Lactamase (assay without detergent). Potency, µM (series often up to 57.1 µM), without a hit: at the highest dose activity change, negative = inhibition, hits mostly inhibitors. AID 485341, 2010. AmpC nitrocefin hydrolysis, absorbance 480 nm, 0.0001% Triton. P00811. actives 0.52% (n = 330,000);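 note: plate controls were no compound for no effect and no enzyme for full effect; nearly all actives have a fitted effect of over 20% in size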
#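 AmpC (5.3 nM in the dispensed reagent) in 20 mM phosphate pH 7.0 with 0.01% (detergent screen) or 0.0001% Triton X-100 was preincubated with compounds for 15 min at room temperature. Nitrocefin was then added from an 800 uM solution, and hydrolysis was followed at 480 nm.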
# Numbers without * were called inactive; ? = inconclusive; / = not tested or not shown; [ ] = dose if it differs, or a comment. In the library only some 12% were active in any assay of this set; here they are far more common. Unless noted, calls come from the whole dose curve; as a rule, active = well fitted curve in the direction sought with a large enough effect; inconclusive = small, poorly fitted or top-dose-only effect, or another doubt; inactive = no such curve, though single readings can be large; an effect the other way counts as inactive or inconclusive. Potency is the fitted concentration of half-maximal effect.
SMILES,SARS PLpro yeast,AmpC detergent,Pf growth 96h,Sm TGR block,Pf growth 48h,AmpC no deterg
Cc1cc[n+]2cc(-c3cccc([N+](=O)[O-])c3)c(-c3cccc([N+](=O)[O-])c3)cc2c1,4%,-6%,0.15µM*,-1%,0.83µM*,-1%
COc1cc(NC(=O)c2ccnc(N)c2)cc(C(=O)Nc2cccc(C(F)(F)F)c2)c1,1%,2%,1.9µM*,-9%,2.1µM*,-18%
Cc1ccc(S(=O)(=O)/N=C2\CN(C)C(=O)N2C)cc1,13%,-15%,4.7µM*,-3%,5%,-2%
CCC1CCCCN1C(=O)COc1cc(=O)n(C)c2ccccc12 (centres undefined),9%,-20%,?,2%,/,-9%
CCCCOc1ccc(/C=C/C(=O)NCCc2nc3ccccc3[nH]2)cc1,1%,?,12µM*,-20%,?,-30%
Cc1ccc(CC2C(=O)N(c3ccc(C)cc3)C(=O)C2C)cc1 (centres undefined),0%,-13%,13%,-4%,35%,-9%
COc1cc(OC)c(N(C)C(=O)Cn2ncc3c([nH]c4ccccc43)c2=O)cc1Cl,/,1%,/,1%,/,/
CNC(=O)C1CCN(Cc2cc3ccccc3n2Cc2cccc(C)c2)CC1,/,-2%,/,2%,/,/
COc1ccc(NC(=O)c2cnc3cc(C)ccn3c2=O)c(OC)c1,/,24%,/,3%,/,/
COc1ccc(CNC(=O)c2ccc(-c3nc(CSc4ccccc4)c(C)o3)cc2)cc1OC,/,5%,/,-32%,/,/
CCOC(=O)CCCCC(=O)c1[nH]c(=O)[nH]c1C[n+]1ccccc1,1%,2%,-10%,6.3µM*,?,-14%
O=C(Nc1ccccc1O)c1ccc(Cl)cc1,-21%,4%,?,-5%,5.9µM*,-23%
CCn1cc(/C=C(\NC(=O)c2ccc(OC)cc2)C(=O)N2CCN(C)CC2)c2ccccc21,9%,?,13µM*,0%,?,207%
O=C(c1ccc(Cl)c(S(=O)(=O)N2CCOCC2)c1)N1CCN(c2ccccn2)CC1,1%,?,12µM*,-1%,12µM*,-7%
CS(=O)(=O)Nc1ccccc1C(=O)Nc1ccccc1C(=O)N1CCCC1,5%,-6%,23%,0%,18%,2%
COc1ccc(N2CCN(C(=O)c3ccccc3Br)CC2)c([N+](=O)[O-])c1,0%,-3%,12µM*,-1%,16%[5.75 µM],32%
CSc1ccc(CN(C)CC(=O)NC(C)c2ccccc2)cc1 (centres undefined),3%,5%,-29%,-2%,-4%,48%
O=C(N1CCN(c2ccccn2)CC1)C(Cl)(Cl)Cl,30%,?,2%,2%,9.3µM*,11%
COc1ccc(Cn2c(-c3ccc(OC)cc3)n[nH]c2=S)cc1,7%,6%,13%,-6%,-15%,-22%
O=C1C(Cl)=C(Nc2ccccc2O)C(=O)N1c1ccccc1,-15%,?,7%,22µM*,?,-48%
CCOC(=O)c1cc(OC(=O)c2cccs2)n(-c2ccccc2)n1,11%,?,-23%,40µM*,5%,-31%
CCn1c(O)c(/C=N/N2CCOCC2)c(=O)n(CC)c1=S,2%,0%,19%,3%,-1%,-15%
COc1ccc(S(=O)(=O)N2CCCCC2)cc1NC(=O)Cc1c[nH]c2ccccc12,-11%,-1%,8.3µM*,-1%,?,-27%
CCOC(=O)c1c(C)nc2ccccc2c1-c1ccccc1,10%,?,-19%,1%,3%,27%
O=C(c1cccc(C(=O)N(c2ccccn2)C2CCCCC2)c1)N(c1ccccn1)C1CCCCC1,-3%,-7%,-27%,8%,12µM*,136%
SMILES,SARS PLpro yeast,AmpC detergent,Pf growth 96h,Sm TGR block,Pf growth 48h,AmpC no deterg
CC1CCc2c(sc(NC(=O)CN3CCN(C(=O)c4ccco4)CC3)c2C#N)C1 (centres undefined),-3%,?,?,-8%,?,99%
CCOC(=O)c1nc(C)sc1-c1ccnn1S(=O)(=O)c1ccc(C)cc1,-2%,1%,?,15%,?,167%
CCc1n[nH]c(=S)n1/N=C/c1ccc(N(C)c2ccccc2)cc1,9%,7%,?,0%,10µM*,-5%
CC[C@@]1(c2ccccc2OC)ON(c2ccccc2C(F)(F)F)C1=O,-1%,1%,?,-1%,0.59µM*,-13%
CN(Cc1ccc(Cl)cc1)C(=O)c1cc(S(=O)(=O)N2CCOCC2)ccc1N1CCCC1,1%,-21%,?,2%,?,?
COc1ccc2cc3cc(C(=O)N4CCN(c5cccc(Cl)c5)CC4)sc3nc2c1,/,15%,/,0%,/,/
O=C(Nc1ccc(Oc2cccnc2)cc1)c1ccc([N+](=O)[O-])cc1,-1%,1%,-2%,-3%,?,-8%
CCCCCSc1nc(N2CCOCC2)c2c(c1C#N)CC(C)(C)OC2,-1%,-18%,?,14%,9.3µM*,-16%
CCOc1cccc(/C=N/N=C/c2cccc(OCC)c2O)c1O,-1%,-3%,-2%,-2%,0%,-5%
COc1cc(C2c3c(c(C)c(C)oc3=O)Oc3c(C)c(C)oc(=O)c32)ccc1OS(=O)(=O)c1ccc(C)cc1,4%,8%,4.7µM*,-25%,5.9µM*,83%
O=C(C1CCCN(c2ncnc3c2nc2n3CCCCC2)C1)N1CCN(c2ccc(F)cc2)CC1 (centres undefined),-2%,6%,?,-12%,9.3µM*,185%
O=C(Cn1ncc2ccccc21)N1CCc2ccccc21,7%,?,4.7µM*,-2%,7%,-25%
CSc1ccccc1C(=O)Nc1ccccc1C(=O)NC(C)C,-1%,-1%,90%,35%,-17%,-11%
Cc1cc(C)nc(-n2ncc3c2CC(c2cccc(Cl)c2)CC3=O)n1 (centres undefined),-5%,4%,4.1µM*,4%,?,135%
CCOc1ccc(-c2c(C(=O)N/N=C/c3ccc(OC(C)C)cc3)nnn2-c2nonc2N)cc1,21%,6%,?,3%,?,-31%
O=C(O)CC(NNC(=O)c1ccccc1)C(=O)Nc1ccc([N+](=O)[O-])cc1 (centres undefined),0%,2%,0%,-5%,12%,-23%
Cc1cccc(NC(NC(=O)c2ccccc2[N+](=O)[O-])C(Cl)(Cl)Cl)c1 (centres undefined),-4%,?,-5%,3%,-23%,-25%
